Measured values published in PubChem BioAssay AID504848 (National Center for Advancing Translational Sciences (NCATS), 2011).
The whole screen tested about 2,300 compounds, of which about 1,400 (61%) were called active. About 29% were inconclusive and are not listed. The call rests on the fitted dose curve; in most records, active means well fitted inhibition curve with a large enough effect; inconclusive means small, poorly fitted or top-dose-only effect, or effect the other way; inactive means no such curve, though single readings can be large or run the other way. So high a share suggests a set chosen from earlier hits. The list shows a part of the results.

experiment: Confirmation screen for delayed death inhibitors of the malarial parasite plastid, 96 hour incubation; further: nearly all actives have a fitted effect of over 60% in size; conditions: P. falciparum luciferase growth in erythrocytes; series mostly up to 28.7 µM
Procedure, shortened: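 Two-generation (96 h, 37 C) exposure of P. falciparum carrying an integrated firefly luciferase reporter in erythrocytes, 0.1% parasitemia and 2% hematocrit final, Albumax-supplemented RPMI. Luminescence decrease measures growth inhibition.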
Potency means the concentration at half of the fitted maximal effect.

Row | Compound | Potency
1 | COc1cc(-c2ccc(NC(=O)NC3CC3)c(OC)c2)ccc1NC(=O)NC1CC1 | 11.2 µM (active)
2 | O=C(O)c1ccc(/C=N/NC(=O)c2ccc3c(c2)OCCO3)cc1 | inactive
3 | CCCc1cc(C(=O)N2CCCC(N3CCN(c4ccccc4F)CC3)C2)n(C)n1 (stereo not given) | 10 µM (active)
4 | CC(=O)NC(=O)COC(=O)/C=C/c1c(C)nn(Cc2c(Cl)cccc2Cl)c1Cl | inactive
5 | O=C(/C=C/c1ccccc1Cl)c1ccc(O)cc1 | 10 µM (active)
6 | COCCNCC(=O)NC12CC3CC(CC(C3)C1)C2 | inactive
7 | O=C(COc1ccc(Br)cc1)Nc1cc(S(=O)(=O)N2CCCCC2)ccc1N1CCCCC1 | 3.98 µM (active)
8 | Cc1cc(=O)n2nc(N3CCCC(C(=O)NCc4ccc(Cl)cc4)C3)sc2n1 (stereo not given) | 11.2 µM (active)
9 | CCN1CCC(Nc2ccnc3cc(Cl)ccc23)CC1 | 0.158 µM (active)
10 | COc1cc(C2Oc3ccccc3C=C2[N+](=O)[O-])cc(OC)c1OC (stereo not given) | 12.6 µM (active)
11 | CCN(CC)CCNC(=O)c1ccc(NC(=O)c2ccccc2-c2ccc(C(F)(F)F)cc2)cc1 | 11.2 µM (active)
12 | CCn1c2ccccc2c2c3ncc4cccn4c3ccc21 | 14.1 µM (active)
13 | CCCCCn1c(=O)c2ccccc2n2c(CCl)nnc12 | 6.31 µM (active)
14 | CCN(CC)C(=O)CSc1nc(COc2ccccc2)nc2ccccc12 | 11.2 µM (active)
15 | C/C(=N\NC(=O)c1ccc(Cl)c(Cl)c1)c1ccc(Br)s1 | 2 µM (active)
16 | CCOC(=O)/C=C/C(=O)Nc1ccc(S(=O)(=O)N(C)c2ccccc2)cc1 | 10 µM (active)
17 | CN(CCCNC(=O)c1ccc(CS(=O)c2ccc(Br)cc2)o1)Cc1ccccc1 (stereo not given) | 1.78 µM (active)
18 | C=CCOc1ccc(/C=C\c2nc(O)c([N+](=O)[O-])c(=O)[nH]2)cc1OC | 12.6 µM (active)
19 | CCCC(=O)N=C1SC2CS(=O)(=O)CC2N1c1ccc(CC)cc1 (stereo not given) | 14.1 µM (active)
20 | C=C[C@]1(C)C[C@@H](OC(=O)CSCCN(CC)CC)[C@]2(C)C(C)CC[C@]3(CCC(=O)[C@H]32)[C@@H](C)[C@@H]1O (stereo not given in full) | 2 µM (active)
21 | CCCN1C(=O)c2ccccc2NC1c1ccc(OC)cc1O (stereo not given) | 11.2 µM (active)
22 | COc1ccc(-c2c(-c3ccc(OC)c(C)c3O)n[nH]c2C)cc1 | 10 µM (active)
23 | COc1cc(OC)cc(C(=O)Nc2ccc3c(c2)CCCN3C(=O)c2cccs2)c1 | 11.2 µM (active)
24 | CC(C)C(=O)N1CCN(c2ccc(NC(=O)c3ccc([N+](=O)[O-])o3)cc2)CC1 | 4.47 µM (active)
25 | O=C(Nc1ccsc1C(=O)O)c1cccc(C(F)(F)F)c1 | inactive
26 | CC(C)N(C(=O)CSc1nnc(-c2ccc3c(c2)OCO3)n1C)C(C)C | 10 µM (active)
27 | COc1ccc(CN(C(=O)c2oc3ccc(F)cc3c2C)C2CCS(=O)(=O)C2)cc1 (stereo not given) | 14.1 µM (active)
28 | CSc1cccc(CN2CCC(Oc3cccc(C(=O)N4CCCC4)c3)CC2)c1 | 12.6 µM (active)

Row | Compound | Potency
29 | COc1ccc(Cl)cc1NC(=O)C(C)NC(c1ccccc1)c1ccccc1 (stereo not given) | 5.62 µM (active)
30 | C/C=C(\C)C(=O)NCCN1C2=NC[C@H](C(C)C)N2C[C@H]1Cc1ccc(O)cc1 | 5.62 µM (active)
31 | CN(C)c1cc[n+](CC(=O)Nc2ccc(OC(F)F)cc2)cc1 | 1.58 µM (active)
32 | O=C(CCc1ccccc1)NNC(=O)c1ccccn1 | 6.31 µM (active)
33 | CN(c1ccccc1)S(=O)(=O)c1cc(C(=O)N2CCN(c3ncccn3)CC2)ccc1Cl | 8.91 µM (active)
34 | O=C(Cc1cccs1)NCCc1ccc(Cl)cc1 | 5.62 µM (active)
35 | CCCCN(CCCC)CC(O)c1cc(Cl)cc2c1-c1ccc(Cl)cc1/C2=C/c1ccc(Cl)cc1 (stereo not given) | 0.0562 µM (active)
36 | CC1CN(c2nc(-c3ccc(Br)cc3)nnc2-c2ccccc2)CC(C)N1 (stereo not given) | 2.82 µM (active)
37 | COc1ccc(C(=O)CSc2nnc(C3CCCCC3)n2N)c(OC)c1 | 3.16 µM (active)
38 | Cc1ccc(C(=O)NNc2c3ccccc3nc3ccccc23)cc1 | 10 µM (active)
39 | CCCc1c(C)c2cccc(C)c2[nH]c1=O | inactive
40 | CC1CCCN(Cc2c(O)ccc3c(=O)c(-c4nc5ccccc5s4)c(N)oc23)C1 (stereo not given) | 0.316 µM (active)
41 | N#CC(C#N)=C1C=CC=CN1/C(=C\c1ccco1)C(=O)c1ccc(Cl)cc1 | 15.8 µM (active)
42 | Cc1cc(C(C)(C)C)cc(C)c1CCNC(=O)c1ccc[n+]([O-])c1 | 12.6 µM (active)
43 | CCOc1ccccc1NC(=O)c1cc(S(=O)(=O)NCc2ccco2)ccc1F | 11.2 µM (active)
44 | O=[N+]([O-])c1ccc(Sc2cccc3cccnc23)c([N+](=O)[O-])c1 | 2.82 µM (active)
45 | COc1ccc(-n2c(C)cc(C(=O)COC(=O)Cc3n[nH]c(=O)c4ccccc34)c2C)cc1 | 3.55 µM (active)
46 | CCc1ccc(C2c3[nH]c4ccccc4c3CCN2C(=O)c2cc(C)nn2C)cc1 (stereo not given) | 3.55 µM (active)
47 | CC(=O)c1cccc(Oc2cc(NN3CCCCC3)c([N+](=O)[O-])cc2[N+](=O)[O-])c1 | 11.2 µM (active)
48 | CCc1ccc(Nc2n[n+](-c3ccccc3)c(-c3cccc(Cl)c3Cl)s2)cc1 | 2.82 µM (active)
49 | COc1cccc(NC(=O)[C@H](Cc2c[nH]c3ccccc23)NC(=O)[C@@H]2Cc3ccccc3CN2)c1 | 12.6 µM (active)
50 | COc1ccc(CSC2=NCCN2)cc1Br | 12.6 µM (active)
51 | CO[C@H]1[C@H](O[C@H]2O[C@@H](C)[C@@H](O[C@@H]3C[C@](C)(O)[C@H](O)[C@H](C)O3)[C@@H](N(C)C)[C@@H]2O)[C@@H](CC=O)C[C@@H](C)[C@@H](O[C@H]2CC[C@H](N(C)C)[C@H](C)O2)/C=C\C=C/C[C@@H](C)OC(=O)C[C@H]1O | 2.51 µM (active)
52 | CSc1ccc(CNC(=O)C(C)n2nc(C)c3c(C)n(-c4ccccc4)nc3c2=O)cc1 (stereo not given) | 11.2 µM (active)
53 | COc1ccccc1NC(=O)c1ccc2nc(-c3ccccc3)c(-c3ccccc3)nc2c1 | inactive
54 | CC(Oc1ccc(Br)cc1)C(=O)N1CCN(c2ccccn2)CC1 (stereo not given) | 12.6 µM (active)
55 | Cc1oc(=O)c(NC(=O)c2ccc(Cl)cc2)cc1C(=O)c1ccccc1 | inactive
